Several values for one entry are separate records, joined by “and”; a condition that tells them apart may be missing. Equal entries are not always repeated. Among all 5,500 compounds or so, about 2,000 (36%) were called active. Not shown: some 18% with an inconclusive outcome. No stated cut-off is given here; in the data, active means normalized growth mostly below about 0.91 (no sharp cut-off); inconclusive means no clear call, values can overlap the other calls; inactive means mostly above about 0.92. The list shows a part of the results.
Test: chemical genetic growth profiling, strain panel (AID 1159580);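 further: tested at 20 µM; growth read once vehicle control cultures reached saturation at 30 °C; 1 = growth at the plate median or of vehicle wells; lower values mean less growth of the strain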
Details: S. cerevisiae deletion strains, growth OD

Measured: normalized growth

COc1ccc(-c2c(O)c3c(OC)c4c(cc3oc2=O)OC(C)(C)C=C4)cc1
inactive: locus YAL013W, strain DEP1, hits give low values 0.959 | locus YAL021C, strain ccr4, hits give low values 0.938 | locus YAL026C, strain drs2, hits give low values 0.952 | locus YAL030W, strain snc1, hits give low values 0.951 | locus YBL061C, strain skt5, hits give low values 0.942 | locus YBR009C, strain hhf1, hits give low values 0.953 | locus YBR021W, strain FUR4, hits give low values 0.946 | locus YBR023C, strain chs3, hits give low values 0.947 | locus YBR171W, strain sec66, hits give low values 0.919 | locus YBR229C, strain ROT2, hits give low values 0.951 | locus YBR231C, strain swc5, hits give low values 0.954 | locus YBR279W, strain paf1, hits give low values 0.972 | locus YCL011C, strain gbp2, hits give low values 0.957 | locus YCL016C, strain dcc1, hits give low values 0.955 | locus YCL029C, strain bik1, hits give low values 0.937 | locus YCL061C, strain MRC1, hits give low values 0.945 | locus YCL069W, strain vba3, hits give low values 0.955 | locus YCR088W, strain abp1, hits give low values 0.947 | locus YDL005C, strain med2, hits give low values 0.966 | locus YDL035C, strain GPR1, hits give low values 1 | locus YDL040C, strain nat1, hits give low values 0.95 | locus YDL074C, strain BRE1, hits give low values 0.967 | locus YDL101C, strain DUN1, hits give low values 0.962 | locus YDL185W, strain tfp1, hits give low values 0.944 | locus YDL192W, strain arf1, hits give low values 0.959 | locus YDR001C, strain nth1, hits give low values 0.948 | locus YDR069C, strain doa4, hits give low values 0.992 | locus YDR101C, strain arx1, hits give low values 0.961 | locus YDR150W, strain NUM1, hits give low values 0.936 | locus YDR159W, strain sac3, hits give low values 1.01 | locus YDR162C, strain NBP2, hits give low values 0.962 | locus YDR195W, strain ref2 0.981 | locus YDR297W, strain sur2, hits give low values 1.02 | locus YDR318W, strain mcm21, hits give low values 0.936 | locus YDR334W, strain swr1, hits give low values 0.955 | locus YDR335W, strain msn5, hits give low values 0.971 | locus YEL003W, strain gim4, hits give low values 0.958 | locus YEL037C, strain rad23, hits give low values 0.962 | locus YEL061C, strain CIN8 (second series), hits give low values 0.957 | locus YER015W, strain faa2, hits give low values 0.975 | locus YER016W, strain bim1, hits give low values 0.951 | locus YER110C, hits give low values 0.949 | locus YER111C, strain swi4, hits give low values 0.969 | locus YER155C, strain BEM2 (second series), hits give low values 0.963 | locus YER155C, strain BEM2, hits give low values 0.956 | locus YER167W, strain BCK2, hits give low values 0.954 | locus YFR010W, strain ubp6, hits give low values 0.967 | locus YGL078C, strain dbp3, hits give low values 0.99 | locus YGL086W, strain mad1, hits give low values 0.949 | locus YGL167C, strain pmr1, hits give low values 0.92 | locus YGL173C, strain kem1, hits give low values 0.958 | locus YGL227W, strain vid30, hits give low values 0.953 | locus YGL240W, strain doc1, hits give low values 0.989 | locus YGL248W, strain PDE1, hits give low values 0.979 | locus YGL253W, strain hxk2, hits give low values 0.949 | locus YGR078C, strain PAC10, hits give low values 0.984 | locus YGR135W, strain pre9, hits give low values 0.931 | locus YGR252W, strain gcn5, hits give low values 0.96 | locus YHR013C, strain ard1, hits give low values 0.959 | locus YHR027C, strain rpn1, hits give low values 0.973 | locus YHR030C, strain SLT2, hits give low values 0.956 and 1 | locus YHR079C, strain IRE1 (second series), hits give low values 0.953 | locus YHR079C, strain IRE1, hits give low values 0.992 | locus YHR094C, strain hxt1, hits give low values 0.939 | locus YHR129C, strain ARP1, hits give low values 0.972 | locus YHR142W, strain chs7, hits give low values 0.925 | locus YHR200W, strain rpn10, hits give low values 0.946 | locus YIL066C, strain RNR3, hits give low values 0.957 | locus YIL073C, strain SPO22, hits give low values 0.919 | locus YIL125W, strain kgd1, hits give low values 0.978 | locus YIR030C, strain dcg1, hits give low values 0.958 | locus YJL092W, strain hpr5, hits give low values 0.946 | locus YJL095W, strain BCK1 (second series), hits give low values 0.954 | locus YJL095W, strain BCK1, hits give low values 0.944 and 0.971 | locus YJL115W, strain asf1, hits give low values 0.962 | locus YJL134W, strain LCB3, hits give low values 0.942 | locus YJL154C, strain vps35, hits give low values 0.958 | locus YJL164C, strain tpk1, hits give low values 0.967 | locus YJL166W, strain qcr8, hits give low values 0.966 | locus YJL187C, strain SWE1 (second series), hits give low values 0.943
active: locus YDR137W, strain rgp1, hits give low values 0.845 | locus YDR388W, hits give low values 0.924 | locus YDR392W, strain spt3, hits give low values 0.725 | locus YDR502C, strain sam2, hits give low values 0.891 | locus YJL129C, strain trk1, hits give low values 0.789 | locus YJL168C, strain set2, hits give low values 0.93
